Inhibition of ligand binding data for 53 compounds are collected here from PubChem BioAssay AID1211 (NMMLSC, 2008).

The source made the active and inactive calls. How the calls were made is not given here.

In this assay the target is Estrogen receptor (Homo sapiens) (UniProt P03372). Kind of assay: displacement of fluorescent estrogen from ERalpha – cell-based, Cos7 ERalpha-GFP, flow cytometry, primary screen (AID 1211).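 Further: 0% = DMSO vehicle wells and 100% = no E2-Alexa633 signal left.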 To be noted: fluorescent ligand competition, stronger effect = higher value. A general note: Flow cytometry measures light scatter and fluorescence of single cells or particles in a stream.
Estrogen receptor (Homo sapiens), sequence (P03372 whole entry, looked up): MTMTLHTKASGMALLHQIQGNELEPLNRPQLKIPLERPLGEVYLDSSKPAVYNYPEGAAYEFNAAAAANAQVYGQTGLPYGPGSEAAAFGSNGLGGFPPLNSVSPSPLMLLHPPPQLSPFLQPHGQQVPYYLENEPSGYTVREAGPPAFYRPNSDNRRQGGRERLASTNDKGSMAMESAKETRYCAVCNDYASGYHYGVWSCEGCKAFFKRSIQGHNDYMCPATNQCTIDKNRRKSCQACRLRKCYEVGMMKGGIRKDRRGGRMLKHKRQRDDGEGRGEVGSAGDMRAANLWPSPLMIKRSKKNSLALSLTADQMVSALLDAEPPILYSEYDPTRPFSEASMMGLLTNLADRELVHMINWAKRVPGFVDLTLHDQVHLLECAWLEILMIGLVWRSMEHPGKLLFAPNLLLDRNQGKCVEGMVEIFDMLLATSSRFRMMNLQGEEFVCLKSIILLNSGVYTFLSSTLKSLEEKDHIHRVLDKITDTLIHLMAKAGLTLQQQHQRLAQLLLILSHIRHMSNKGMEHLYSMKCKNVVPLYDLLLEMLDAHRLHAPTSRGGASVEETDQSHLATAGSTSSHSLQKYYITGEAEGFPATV

Turning to `N#Cc1c2c(c(=O)n3c1[nH]c1ccccc13)CCCC2`, where the note is “at 10 µM”, the inhibition of ligand binding was 23% (inactive).

Turning to `COc1ccc2c(c1)C1OCCC1C(c1ccco1)N2` (centres undefined), the inhibition of ligand binding (at 10 µM) was 46% (inactive).

Take `Cc1ccc(NC(=O)CSc2nnnn2-c2ccc3c(c2)OCO3)cc1C`: the inhibition of ligand binding (at 10 µM) was 33% (inactive).

Regarding `CC(=O)c1ccc(N2Cc3ccccc3C2)cc1`, the inhibition of ligand binding (at 10 µM) was 8% (inactive).

`CCOC(=O)c1ccc2c(c1)C1C=CCC1C(C(=O)O)N2` (centres undefined): the inhibition of ligand binding (at 10 µM) is 51% (inactive).

With `Cn1cccc1/C=C1\SC(=O)N(c2ccc(O)cc2)C1=O`, the inhibition of ligand binding (at 10 µM) is 45% (inactive).

As to `O=C(COC(=O)C1CC2C=CC1C2)NCc1ccco1` (centres undefined), for the setting “at 10 µM”, the inhibition of ligand binding was 16% (inactive).

Regarding `COc1ccc(CCn2c(SCC(=O)Nc3cc(C)on3)nc3ccsc3c2=O)cc1OC`, under “at 10 µM”, the inhibition of ligand binding is 33% (inactive).

With `O=c1oc2cc(O)ccc2c2c1CCC2`, under “at 10 µM”, the inhibition of ligand binding is 0% (inactive).

On to `COc1cc([N+](=O)[O-])cc2c1NC(c1ccccc1)C1CC=CC21` (centres undefined), for which the inhibition of ligand binding (at 10 µM) was 0% (inactive).

`COc1cc(NC(=O)c2cccs2)c(C(=O)OCC(=O)NC(=O)NCc2ccccc2)cc1OC`: for the setting “at 10 µM”, the inhibition of ligand binding was 24% (inactive).

With `CCNC(=O)c1ccc2c(c1)C1C3CCC(C3)C1C(c1ccccc1)N2` (centres undefined), the inhibition of ligand binding (at 10 µM) was 66% (active).

For the compound `CCc1cc2c3c(c(=O)oc2cc1OC)CCCC3`, the inhibition of ligand binding (at 10 µM) is 0% (inactive).

As to `Fc1ccc2c(c1)C1C=CCC1C(c1cc3c(cc1Br)OCO3)N2` (centres undefined), where the note is “at 10 µM”, the inhibition of ligand binding is 84% (active).

Regarding `Clc1ccc2c(c1)[C@H]1OCC[C@H]1[C@@H](c1ccco1)N2`, the inhibition of ligand binding (at 10 µM) was 0% (inactive).

With `O=C(O)c1ccc([N+](=O)[O-])c2c1NC(c1ccccc1)C1CC=CC21` (centres undefined), the inhibition of ligand binding (at 10 µM) was 100% (active).

Turning to `N#Cc1ccc(-c2cccnc2)nc1SCC(=O)Nc1sc2c(c1C#N)CCC2`, the inhibition of ligand binding (at 10 µM) was 15% (inactive).

Turning to `CCCc1cc(=O)oc2c(C)c(OC3CCCCC3=O)ccc12` (centres undefined), the inhibition of ligand binding (at 10 µM) was 0% (inactive).

Consider `Cc1ccc(S(=O)(=O)Cc2ccc(C(=O)O)o2)cc1`, for which the inhibition of ligand binding (at 10 µM) was 34% (inactive).

For `CCCc1c(C(=O)OCC)[nH]c2c1C(=O)CC(c1ccccc1)C2` (centres undefined), the inhibition of ligand binding (at 10 µM) is 27% (inactive).

As to `COc1cc([N+](=O)[O-])cc2c1NC(c1ccc(Br)cc1)C1CC=CC21` (centres undefined), the inhibition of ligand binding (at 10 µM) was 0% (inactive).

Turning to `Cc1ccc2nc(/C(C#N)=C\c3ccc(N4CCCCC4)c([N+](=O)[O-])c3)[nH]c2c1`, the inhibition of ligand binding by setting is: (at 10 µM) 55% (inactive); (binding inhibition, at 0.1 µM) 25%.

Consider `COc1ccccc1C(=O)Nc1nc(-c2cccs2)c(NC(C)=O)s1`, for which the inhibition of ligand binding by setting is: (at 10 µM) 29% (inactive); (binding inhibition, at 0.1 µM) 25%.

Take `O=C(COC(=O)CN1C(=O)c2ccccc2C1=O)Nc1ncc(Cl)cc1Cl`: the inhibition of ligand binding runs as follows: (at 10 µM) 7% (inactive); (binding inhibition, at 0.1 µM) 14%.

For `CC(C)COc1ccc2c(c1)c1c3n2CCNC3CCC1` (centres undefined), the inhibition of ligand binding (at 10 µM) was 22% (inactive).

Consider `Fc1ccc2c(c1)[C@H]1OCC[C@H]1[C@@H](c1ccco1)N2`, for which, where the note is “at 10 µM”, the inhibition of ligand binding was 34% (inactive).

For `COc1cccc(-c2cc(C(=O)Nc3cc(C)nn3-c3ccccc3)no2)c1`, under “at 10 µM”, the inhibition of ligand binding was 30% (inactive).

Turning to `O=C(Cc1cn2ccsc2n1)OCc1nc2ccccc2s1`, the inhibition of ligand binding (at 10 µM) is 26% (inactive) and the inhibition of ligand binding (binding inhibition, at 0.1 µM) came out at 18%.

In the case of `CCCNC(=O)c1ccc2c(c1)C1C3CCC(C3)C1C(c1ccccc1)N2` (centres undefined), where the note is “at 10 µM”, the inhibition of ligand binding is 67% (active).

With `Cc1ccc2c(c1)c(=O)c1c3n2CCN(C(=O)CCl)C3CC1` (centres undefined), the inhibition of ligand binding by setting is: (at 10 µM) 21% (inactive); (binding inhibition, at 0.1 µM) 26%.

In the case of `CC(=O)Oc1ccc(C2Nc3c(C(=O)O)ccc([N+](=O)[O-])c3C3C=CCC32)cc1` (centres undefined), for the setting “at 10 µM”, the inhibition of ligand binding is 85% (active).

Consider `C=CCSC1=N/C(=C\C=C\c2ccco2)C(=O)S1`, for which the inhibition of ligand binding (at 10 µM) is 0% (inactive).

With `CC(=O)c1ccc(NC(=S)N2CCCC(CO)C2)cc1` (centres undefined), the inhibition of ligand binding is, setting by setting: (at 10 µM) 13% (inactive); (binding inhibition, at 0.1 µM) 1%.

As to `Nc1ccc(/C=C/C(=O)c2ccco2)cc1`, the inhibition of ligand binding is, setting by setting: (at 10 µM) 9% (inactive); (binding inhibition, at 0.1 µM) 11%.

Turning to `CCCCc1cc2c(=O)c(-c3ccccn3)coc2cc1O`, the inhibition of ligand binding (at 10 µM) is 1% (inactive).

Turning to `O=C(c1cccc(F)c1)N1CCN(C(=O)c2cc3ncc(Br)cn3n2)CC1`, the inhibition of ligand binding is, setting by setting: (at 10 µM) 35% (inactive); (binding inhibition, at 0.1 µM) 50%.

Take `CC(=O)OC1CC2(C)C(=O)CCC2C2CCc3cc(O)ccc3C12` (centres undefined): the inhibition of ligand binding (at 10 µM) is 23% (inactive).

Take `CCOC(=O)COc1cc2oc(=O)c3c(c2cc1CC)CCCC3`: the inhibition of ligand binding (at 10 µM) is 0% (inactive).

In the case of `CCCc1nc2sc3ccccc3c(=O)c2c(=O)n1Cc1ccco1`, the inhibition of ligand binding runs as follows: (at 10 µM) 42% (inactive); (binding inhibition, at 0.1 µM) 1%.

Regarding `COC(=O)c1ccc(-c2n[nH]c(=O)c3ccccc23)cc1`, the inhibition of ligand binding (at 10 µM) is 0% (inactive) and the inhibition of ligand binding (binding inhibition, at 0.1 µM) is 16%.

As to `Cc1cc(Cl)ccc1OCC(=O)OC(C)C(=O)N(C)C` (centres undefined), the inhibition of ligand binding by setting is: (at 10 µM) 30% (inactive); (binding inhibition, at 0.1 µM) 53%.

On to `Cc1ccc(-c2cc(C(=O)NCc3ccco3)c3ccccc3n2)o1`, for which the inhibition of ligand binding runs as follows: (at 10 µM) 60% (inactive); (binding inhibition, at 0.1 µM) 58%.

Consider `O=c1oc2c(CN3CCCC3)c(O)ccc2c2c1CCC2`, for which the inhibition of ligand binding (at 10 µM) was 0% (inactive).

Take `Cc1c(Cl)cccc1NS(=O)(=O)c1ccc2c(c1)C1C=CCC1C(c1ccc(C(=O)O)cc1)N2` (centres undefined): the inhibition of ligand binding is 55% (inactive) (at 10 µM) and 1% (binding inhibition, at 0.1 µM).

In the case of `CCSc1nc2c(cnn2-c2ccc(C)cc2)c(=O)[nH]1`, the inhibition of ligand binding (at 10 µM) is 22% (inactive).

In the case of `CCCCCCc1cc2c3c(c(=O)oc2cc1OCC(=O)OC)CCC3`, the inhibition of ligand binding (at 10 µM) is 0% (inactive).

As to `Nc1ccc(-c2nc3ccc([N+](=O)[O-])cc3[nH]2)cc1`, the inhibition of ligand binding runs as follows: (at 10 µM) 36% (active); (binding inhibition, at 0.1 µM) 82%.

Take `O=C(CSc1nnc(-c2ccc(O)cc2)n1Cc1ccccc1)NNC(=O)c1ccc(Br)cc1`: the inhibition of ligand binding (at 10 µM) was 48% (inactive).

Consider `Cc1nnc(NC(=O)Cc2cccs2)s1`, for which the inhibition of ligand binding by setting is: (at 10 µM) 44% (inactive); (binding inhibition, at 0.1 µM) 42%.

Consider `COc1ccc(NC2=CC(c3cccc(OC)c3)N(c3ccc(OC)cc3)C2=O)cc1` (centres undefined), for which, where the note is “at 10 µM”, the inhibition of ligand binding is 48% (inactive).

Take `COc1cccc2cc3c(=O)n(-c4ccccc4)nc-3oc12`: the inhibition of ligand binding is 47% (inactive) (at 10 µM) and 23% (binding inhibition, at 0.1 µM).

Consider `COc1ccc(C(=O)N/N=C(\C)c2ccc3c(c2)C2C=CCC2C(c2ccccc2)N3)cc1` (centres undefined), for which the inhibition of ligand binding (at 10 µM) was 73% (active).

On to `COc1cc2c(c([N+](=O)[O-])c1)NC(c1ccc(Br)cc1)C1CC=CC21` (centres undefined), for which, under “at 10 µM”, the inhibition of ligand binding was 0% (inactive).
